These results are taken from PubChem BioAssay (NCI).

Test systems include NCI-H23 lung; NCI-H226 lung; NCI-H322M lung; HOP-62 NSCLC; NCI-H460 lung; HOP-92 NSCLC; NCI-H522 lung; A549/ATCC NSCLC; 786-0 renal; COLO 205 colon; DU-145 prostate; K-562 leukemia; MALME-3M melanoma; MDA-MB-231 breast; RXF 393 renal; SF-268 CNS; SF-295 CNS; SF-539 CNS; UACC-257 melanoma; M14 melanoma.
What all share (assay): NCI-60 one-dose screen, 48 h (100 = growth as untreated, 0 = no growth, -100 = all killed)
Holding throughout (settings): 10 µM unless noted

The panel holds about 83,000 compounds, 20% with a hit somewhere; the sample as a whole holds those more often.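 Plates (96-well) were seeded with cells, treated with compound at one concentration, and incubated for 48 hours before percent growth was determined.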 A number with no mark means an inactive call. Active and inactive are the calls of the source. How the source made its calls: active means growth percent below 10; inactive means the rest.

`COc1ccc(OCC(O)CN2CCN(c3ccc(Cl)cc3)CC2)cc1` (stereo not given): the growth in the test with NCI-H23 lung is 228%; in the test on NCI-H226 lung, 86.3%; in the test with NCI-H322M lung, 89.6%; in the test on HOP-62 NSCLC, 103%; in the test with NCI-H460 lung it was 93.4%; in the test on HOP-92 NSCLC, 97.9%. Moreover, the growth with NCI-H522 lung is 74.3%; in the test with A549/ATCC NSCLC, 93.2%; in the test on 786-0 renal, 151%; in the test on COLO 205 colon, 95.7%; in the test on DU-145 prostate, 112%; in the test on K-562 leukemia, 105%. The growth in the test with MALME-3M melanoma was 106%; in the test on MDA-MB-231 breast, 88.1%; in the test with RXF 393 renal, 98%; with SF-268 CNS, 105%; in the test with SF-295 CNS, 92.1%; with SF-539 CNS, 95.5%. Also, the growth in the test with UACC-257 melanoma was 81.9%; in the test with M14 melanoma it was 102%.
Turning to `O=C(O)c1cc2ccccc2cc1Nc1ccccc1`, the growth was 84.6% in the test with NCI-H23 lung; 93.8% with NCI-H226 lung; 108% in the test on NCI-H322M lung; 82.3% with HOP-62 NSCLC; 91.8% in the test with NCI-H460 lung; 91.3% in the test on HOP-92 NSCLC. Besides, the growth in the test on NCI-H522 lung was 80.6%; in the test with A549/ATCC NSCLC, 87.6%; in the test on 786-0 renal, 101%; with COLO 205 colon it was 122%; with DU-145 prostate it was 113%; in the test on K-562 leukemia, 98.3%. Further, the growth with MALME-3M melanoma was 111%; with MDA-MB-231 breast, 96.2%; in the test with RXF 393 renal, 77.7%; with SF-268 CNS, 99.7%; with SF-295 CNS it was 104%; in the test with SF-539 CNS, 74.2%. Moreover, the growth in the test with UACC-257 melanoma was 4.2% (active); in the test on M14 melanoma, 96.7%.
For `COc1ccc2c(c1)OC(N(C(C)=O)C(C)=O)=C(C#N)C2c1ccc(F)cc1` (stereo not given), the growth with NCI-H23 lung was 50.9%; in the test with NCI-H226 lung, 75.2%; in the test on NCI-H322M lung, 48.8%; with HOP-62 NSCLC, 39.2%; in the test with NCI-H460 lung, 15.8%; with HOP-92 NSCLC, 63.4%. Further, the growth with NCI-H522 lung was -5.26% (active); with A549/ATCC NSCLC it was 45.1%; in the test with 786-0 renal, 28.9%; in the test with COLO 205 colon, 30.2%; in the test on DU-145 prostate it was 37.9%; with K-562 leukemia, 10.2%. Besides, the growth with MALME-3M melanoma is 62.5%; in the test on MDA-MB-231 breast, 53.1%; in the test with RXF 393 renal it was -2.33% (active); in the test with SF-268 CNS it was 54.1%; with SF-295 CNS it was 18.3%; in the test on SF-539 CNS, 13.9%. Further, the values for the growth in the test on UACC-257 melanoma and in the test on M14 melanoma were 63% and 20.5%, respectively.
As to `COc1ccc(-c2nn(-c3ccc(NC(=O)c4ccc(Cl)c(C(F)(F)F)c4)cc3)cc2-c2ccncc2)cc1Cl`, the growth in the test with NCI-H23 lung was 30.2%; in the test on NCI-H226 lung, 70.5%; with NCI-H322M lung, 51.5%; in the test with HOP-62 NSCLC it was -24.9% (active); with NCI-H460 lung, 11.3%; with HOP-92 NSCLC, -0.441% (active). Moreover, the growth in the test with NCI-H522 lung is 30.6%; in the test on A549/ATCC NSCLC, 31%; in the test on 786-0 renal it was -55.7% (active); with COLO 205 colon, -19% (active); with DU-145 prostate, 45%; in the test on K-562 leukemia, 0.122% (active). The growth is 6.68% (active) in the test with MALME-3M melanoma; -29.6% (active) in the test on MDA-MB-231 breast; -76% (active) in the test on RXF 393 renal; 14.5% in the test on SF-268 CNS; -30.3% (active) in the test on SF-295 CNS; 9.99% (active) in the test on SF-539 CNS. Besides, the growth in the test with UACC-257 melanoma is 51.2%; in the test with M14 melanoma, 13.3%.
As to `Cc1cccc(Cc2cnc(NC(=O)CCc3ccc(C)o3)s2)c1`, the growth is 35.3% in the test with NCI-H23 lung; 35.1% in the test on NCI-H226 lung; 45.9% in the test with NCI-H322M lung; 47.5% in the test with HOP-62 NSCLC; 4.15% (active) in the test with NCI-H460 lung; 64.9% with HOP-92 NSCLC. The growth with NCI-H522 lung was 4.74% (active); with A549/ATCC NSCLC, 26.1%; in the test with 786-0 renal it was 29.8%; in the test with COLO 205 colon, -9.57% (active); in the test with DU-145 prostate, 18.8%; with K-562 leukemia it was 6.63% (active). Moreover, the growth in the test with MALME-3M melanoma is 82.8%; in the test on MDA-MB-231 breast, 15.4%; in the test on RXF 393 renal, 8.05% (active); with SF-268 CNS it was 38%; in the test on SF-295 CNS, 10.4%; in the test with SF-539 CNS it was 2.41% (active). In addition, the figures for the growth with UACC-257 melanoma and in the test with M14 melanoma were 79.6% and 11.5%, respectively.
For `C=CC(=O)NC(=O)Nc1ccccc1Cl`, the growth in the test on NCI-H23 lung was 103%; in the test on NCI-H226 lung, 94.2%; in the test with NCI-H322M lung, 90.2%; in the test with HOP-62 NSCLC, 89.8%; with NCI-H460 lung, 102%; in the test on HOP-92 NSCLC, 86.2%. The growth in the test with NCI-H522 lung was 6.09% (active); with A549/ATCC NSCLC, 75.4%; in the test on 786-0 renal, 74.3%; with COLO 205 colon it was 88.9%; in the test with DU-145 prostate, 48.4%; with K-562 leukemia, 41.2%. Also, the growth is 83% with MALME-3M melanoma; 72.4% in the test with MDA-MB-231 breast; 88.7% with RXF 393 renal; 96.7% with SF-268 CNS; 101% in the test on SF-295 CNS; 72.3% in the test with SF-539 CNS. Moreover, the growth with UACC-257 melanoma is 71.9%; with M14 melanoma, 70%.
Take `CN(C)c1ccc(/C=N/N=C(N)N)cc1`: the growth in the test on NCI-H23 lung was 81.2%; with NCI-H226 lung, 82.2%; in the test on NCI-H322M lung it was 99.4%; in the test on HOP-62 NSCLC, 75.3%; in the test on NCI-H460 lung it was 83.2%; with HOP-92 NSCLC, 73.6%. Besides, the growth is 66.7% in the test on NCI-H522 lung; 70.7% in the test on A549/ATCC NSCLC; 103% in the test with 786-0 renal; 54.7% in the test with COLO 205 colon; 92.6% in the test with DU-145 prostate; 40% in the test with K-562 leukemia. The growth in the test with MALME-3M melanoma was 77%; in the test on MDA-MB-231 breast it was 75.8%; with RXF 393 renal it was 75.1%; in the test with SF-268 CNS, 87%; in the test on SF-295 CNS it was 61.4%; with SF-539 CNS, 90.9%. For the same molecule, the growth in the test on UACC-257 melanoma is 72.4%; with M14 melanoma, 51.2%.
With `COc1ccc(-c2nnc(SCC(=O)Nc3ccc(C(=O)/C=C/c4ccccc4)cc3)o2)cc1OC`, the growth in the test with NCI-H23 lung is 88%; in the test on NCI-H226 lung, 89%; in the test with NCI-H322M lung it was 90.8%; in the test with HOP-62 NSCLC it was 119%; in the test on NCI-H460 lung it was 103%; in the test with HOP-92 NSCLC, 105%. For the same molecule, the growth was 91.4% in the test with NCI-H522 lung; 97.7% with A549/ATCC NSCLC; 101% with 786-0 renal; 113% with COLO 205 colon; 96.7% in the test with DU-145 prostate; 95.4% with K-562 leukemia. The growth in the test with MALME-3M melanoma is 104%; in the test with MDA-MB-231 breast it was 106%; in the test on RXF 393 renal, 99.8%; in the test with SF-268 CNS, 97.6%; with SF-295 CNS, 104%; in the test with SF-539 CNS it was 95.7%. Further, the growth in the test with UACC-257 melanoma and in the test on M14 melanoma was 105% in each case.
